Data reported in ChEMBL document CHEMBL4513216, “Probing the Open Global Health Chemical Diversity Library for Multistage-Active Starting Points for Next-Generation Antimalarials” (ACS Infect Dis, 2020).
The whole screen tested about 65,000 compounds, of which about 2,100 (3.2%) showed an effect of 50% or more. The median lay at about -52%. Only a selection was taken, and strong results are over-represented in it overall.

system: Plasmodium falciparum; experiment: Screen against P. falciparum Asexual Blood Stage (ABS), at 5uM; type: functional, Dd2; conditions: tested at 5 uM

| SMILES | INHIBITION |
| --- | --- |
| O=C(NCCN1CCC(c2cccs2)CC1)c1ccc(F)cc1Cl | -19.5% |
| C[C@]1(O)CN(CCO)CC[C@@H]1Oc1cccc(F)c1 | 65.2% |
| Cn1cc(N2C(=O)CC[C@@H]3[C@H]2CCN3C(=O)c2cscn2)cn1 | -22.8% |
| Cc1cnc(CNC2CCc3nc(C(C)C)nn3C2)cn1 (centres undefined) | -20.3% |
| NCCn1nc(C2CCN(C(=O)Cc3ccccc3)C2)c2nccnc21 (centres undefined) | -28.7% |
| CN(C)Cc1noc2c1CN(Cc1ccc[nH]1)CC2 | -77.5% |
| COc1ncc(CN2C[C@@H]3CC[C@@](O)(c4ccc(C)cn4)[C@@H]3C2)cn1 | -72.4% |
| CNS(=O)(=O)c1cc(C)c2[nH]c(=O)cc(C)c2c1 | -73.5% |
| COCCN1CCN(Cc2cnc(C(C)C)nc2)CC1 | -72.3% |
| Cc1cc(C(=O)N2CCCC(n3cncn3)C2)on1 (centres undefined) | -247% |
| CCc1cccc(N2CCC(NC(=O)c3ccco3)CC2)c1 | 60.4% |
| CCOCC1CN(C(=O)C2CCOCC2)Cc2cnn(C)c21 (centres undefined) | -57.8% |
| CCSc1ncc(-c2cc(C3CCC3)nc(N)c2C#N)cn1 | -28.9% |
| CC(=O)c1c(C)nn(CC(=O)N2CCCC2c2ccc(C(N)=O)s2)c1C (centres undefined) | -149% |
| Cc1cnn(CCNCc2csc(-c3cccs3)n2)c1 | -51.7% |
| COc1ccc(Oc2ncccc2F)cc1CN1CCCC1 | 15.9% |
| Cc1cc(Br)ccc1C(=O)NCCN1CCCCCC1 | 30.2% |
| Cc1nc(NCc2cccnc2)cc(C2COCCN2)n1 (centres undefined) | -124% |
| COC(=O)NCC(=O)N1CCC(c2cc3ccccc3[nH]2)CC1 | -109% |
| CCn1nc2c(cc1=O)CN(c1ncnc3ccsc13)CC2 | 17.6% |
| O=C(Cc1ccc2c(c1)CCO2)N1CCCC1c1noc(C2CC2)n1 (centres undefined) | -67.5% |
| Cn1cc(CNC2CCCOc3c2ccc2ccccc32)cn1 (centres undefined) | 63.1% |

| SMILES | INHIBITION |
| --- | --- |
| Cc1ccc(-c2nnc(CN3CCc4nn(C)c(=O)cc4C3)o2)cc1 | -38.4% |
| CC(=O)N1CCN(CCNS(=O)(=O)c2cc(F)cc(F)c2)CC1 | -113% |
| CC(C)(C)n1ncc2c1CCCC2NCc1ccc2c(c1)CCO2 (centres undefined) | -0.776% |
| COc1ccccc1C1(CNc2ccc(C(=O)N(C)C)cn2)CC1 | -70.8% |
| CCCNC(=O)c1cccc(CNCc2csc(C(C)C)n2)c1 | -48.2% |
| CC(C)(C)CN(CCC#N)C(=O)c1cccc(CC#N)c1 | -98% |
| CCS(=O)(=O)NC[C@]12COC[C@H]1CN(Cc1ccsc1)C2 | 19.6% |
| CC(=O)N1CCC2(CCN(Cc3cccc(F)c3)CC2)CC1 | -58.8% |
| O=C(NCc1ccco1)[C@@H]1CCO[C@@H]2CCN(CC3CC3)C[C@@H]21 | -37.9% |
| CN1CCOC(CNCc2csc(C3CCCCC3)n2)C1 (centres undefined) | 58.6% |
| c1cnc(N2CCC3(CCN(CC4CCCC4)CC3)C2)nc1 | 43.8% |
| COc1ccc(NC2CCCN(Cc3cnc(N(C)C)s3)C2)cc1OC (centres undefined) | -54.2% |
| CN(C)C(=O)c1cn2cc(-c3ccccc3Cl)n(CC3CC3)c(=O)c2n1 | 37.8% |
| Cc1nc(NC(=O)NCc2cccnc2NCCN(C)C)sc1C | -8.39% |
| O[C@H]1CCCC[C@@H]1N1CCN(CCCc2ccc3c(c2)OCO3)CC1 | 28.7% |
| Cc1nn(C)c2c(N3CCN(C(=O)C4CCCO4)CC3)ncnc12 (centres undefined) | 9.5% |
| CCc1ccc(CN2Cc3nccn3CC(CN3CCOCC3)C2)o1 (centres undefined) | -23.9% |
| CCOCC1CN(C(=O)c2cccs2)Cc2cnn(CC3CC3)c21 (centres undefined) | 18.5% |
| Cc1cnc(NC(=O)c2csc(NCC(C)C)n2)s1 | -175% |
| Cn1ccnc1CN1CCC2(CC1)CN(c1ccccn1)CCO2 | -254% |
| N#Cc1cnc(NCCCN2C(=O)COc3ccccc32)c(Cl)c1 | -73.7% |
| Cc1cnn(C2CN(Cc3nnc(-c4ccccc4Cl)o3)C2)c1 | 11.9% |

| SMILES | INHIBITION |
| --- | --- |
| O=C(NCCN1CCCCC1)c1scnc1Cl | -130% |
| COc1cc(Oc2ccc(C(N)=O)cn2)ccc1CN1CCCC1 | -42.6% |
| c1cncc(-c2nccc(CN3CCCC3)n2)c1 | -151% |
| CC(C)[C@@H]1CN(Cc2ccsc2)C[C@H]1NS(=O)(=O)N(C)C | 66.3% |
| Cc1cc(N2CCCC2)nc(CNS(=O)(=O)Cc2ccccc2)n1 | -63.1% |
| CCN1CCN(CCNC(=O)c2ccn(-c3ccc(F)cc3)n2)CC1 | -11.4% |
| COCC(=O)N1CCC(Oc2cccc(C)c2)CC1 | -127% |
| CC(=O)c1cccc(OCCCC(=O)NCC2CCCN2C)c1 (centres undefined) | 3.79% |
| Cc1ccc(CN(Cc2nc3c(cnn3C)c(=O)[nH]2)C(C)C)s1 | -67.1% |
| COc1ccc(CN2C[C@@H]3OCCN(CC4CCCO4)[C@@H]3C2)cc1 (some centres undefined) | -115% |
| COc1cc(-c2ccc(F)c3c2OC(CN)C3)cc(OC)c1OC (centres undefined) | -12.8% |
| COc1cccc(OCCNS(=O)(=O)Cc2ccccc2)c1 | -91.8% |
| Cc1cc(C)c(CNC(=O)N(C)Cc2ccc3c(c2)OCO3)c(=O)[nH]1 | -71.6% |
| O=C(O)c1nnn(-c2ccccc2)c1-c1ccncc1 | -32.3% |
| OC1(CN2CCCC2)COCCN(c2cc(C(F)(F)F)ccn2)C1 (centres undefined) | -53.6% |
| COc1ccc(CN2CCCCC2c2n[nH]cc2-c2cc(C)no2)cc1 (centres undefined) | 35.5% |
| c1csc(CCNc2nc(-c3ccncc3)nc3c2CCNCC3)c1 | 53.5% |
| Cc1cc(C)c2nc(CN3CCCC(c4cc[nH]n4)C3)cc(O)c2c1 (centres undefined) | 54.4% |
| CCCN1C[C@@H]2CC[C@H]1CN(Cc1cccc(-n3cccn3)c1)C2 | 46.5% |
| O=C(c1ccc[nH]1)N1C[C@H](OCc2ccccn2)[C@H]2COC[C@H]21 | -89.2% |
| CN(C)CC(Nc1nc(N)nc2c1CCNCC2)c1ccccc1 (centres undefined) | -104% |
| Cc1nccc(NCc2cncc3c2CCN(S(C)(=O)=O)C3)n1 | -102% |

| SMILES | INHIBITION |
| --- | --- |
| CN(C)CCNC(=O)c1ccc2ccc(N(C)CC3CC3)n2c1 | 19.9% |
| Cc1nn(C)c(Cl)c1CNCc1cccnc1N1CCOCC1 | -69.2% |
| NC(=O)Cn1cc(NC(=O)N2CCN(c3ccccc3)CC2)cn1 | 63.7% |
| CC(=O)NC1CCCN(Cc2ccn(C)c(=O)c2)C1 (centres undefined) | -10.7% |
| Cc1nnc(N2CC[C@H]3C[C@H](C(=O)N4CCOCC4)O[C@H]3C2)s1 | -42.1% |
| CN1CCCC1CNC(=O)CCCOc1cccc(F)c1 (centres undefined) | 35.7% |
| CCC(CO)N(CC=C(C)C)Cc1ccsc1 (centres undefined) | 23.4% |
| COc1cc(-c2cccc3c2OC(CN)C3)ccc1O (centres undefined) | 38% |
| CC(C)CNC(=O)CC1(Cn2cnnn2)CCCCC1 | -92.1% |
| Cn1cc(NC(=O)N2CCCC2c2cccnc2)ccc1=O (centres undefined) | -8.15% |
| Cc1cnn(CC(C)NCc2c(C)nn(Cc3ccccc3)c2C)c1 (centres undefined) | 50.7% |
| CCCN1CCC(CNC(=O)C2(c3cc(C)cc(C)c3)CCC2)C1 (centres undefined) | 41.6% |
| COCc1ccccc1CNCc1c(C)nn(C)c1N(C)C | -36.8% |
| CC(=O)N1CC[C@H]2[C@H](C[C@@H](Cn3cncn3)N2c2nccs2)C1 | -33.8% |
| O=C(Nc1cccc(F)c1)C1CCCN1c1nccs1 (centres undefined) | -77.8% |
| Cc1nc(C(C)C)sc1C(=O)NCCn1nc2ccccn2c1=O | 59.1% |
| O=C(c1ccc2[nH]ccc2c1)N1CCCSCC1CN1CCCC1 (centres undefined) | 21.3% |
| CCc1cc(=O)[nH]c(-n2nc(C3CC3)cc2NC(=O)C2CC2)n1 | -66.5% |
| CCc1nccn1-c1cccc(C2CCCN(C3CCCCC3)C2)n1 (centres undefined) | 53.2% |
| c1cc(-c2cnccn2)cc(-c2ccn(CCN3CCCC3)n2)c1 | 69.1% |
| CC(C)c1ncc2c(n1)CN(Cc1nnc(Cc3ccccc3)o1)CC2 | -45.2% |
| Cc1cc(C)nc(NCCC(=O)NCCn2ccnc2C)n1 | -55.9% |

| SMILES | INHIBITION |
| --- | --- |
| COCCCC1CCCCN1S(=O)(=O)c1cccc(C#N)c1 (centres undefined) | -16.1% |
| O=C(CO[C@@H]1CC[C@H]2[C@H]1OCCN2Cc1ccccn1)N1CCCC1 | -59.6% |
| CCCN1Cc2ccccc2NC(=O)C12CCNC2 (centres undefined) | -23.5% |
| Cc1ccc(CN2CCc3c(nnn3C)C2COCc2ccccc2)s1 (centres undefined) | -109% |
| COc1cccc(C(=O)N2CCc3nc(C4CCCN4)ncc3C2)c1 (centres undefined) | 4.58% |
| Fc1ccccc1CN1CCCC(NC2CCOCC2)C1 (centres undefined) | -11.9% |
| Cc1ccc(CCN2CCCC23Cc2ccccc2CNC3=O)cc1 (centres undefined) | -15.1% |
| CN1CC2(CCN(CC3CC3)CC2)COc2ccccc2S1(=O)=O | 52.5% |
| CC(NCCn1cccn1)c1cc(F)ccc1F (centres undefined) | 0.681% |
| CN(C)CC1CSCCCN1C(=O)c1ccc(-n2cccc2)cc1 (centres undefined) | 63% |
| Cn1cc(CN2CC[C@@H]3[C@@H]2CCN3Cc2ccc3c(c2)OCO3)cn1 | -88.4% |
| Cc1cc(C[C@@H]2COC[C@H]2NCc2ccc(Cl)c(Cl)c2)on1 | -65.7% |
| COC(=O)c1cccn1C1CCN(Cc2cnc3ccccn23)CC1 | -55.1% |
| CN(Cc1cccnc1)[C@@H]1CN(Cc2ccccn2)[C@@H]2CCCO[C@H]12 | 50.8% |
| Cc1cc2ccccc2n1CCC(=O)N1CCCC(O)(CN(C)C)CC1 (centres undefined) | 55.2% |
| COCC1CN(c2ncccn2)Cc2cnn(CC3CC3)c21 (centres undefined) | -16.5% |
| CC1(c2ccccc2)CCCN(Cc2cncn2C2CC2)C1 (centres undefined) | 67.2% |
| Cc1nc2ccccc2nc1CN1CCCC1Cn1cccn1 (centres undefined) | 69.3% |
| CCNC(=O)[C@@H]1C[C@H](N)CN1Cc1ccc(-c2cc[nH]n2)o1 | -81.2% |
| Fc1cccc(-n2cc(CN3CCCCC3CCn3ccnc3)cn2)c1 (centres undefined) | 68.9% |
| Cc1cccc(-c2noc(CN3CCOC(Cn4cccn4)C3)n2)c1 (centres undefined) | 51.2% |
